Values joined by “and” are separate entries in the source; they are usually repeats but may differ in a detail not shown here. Equal values may be shown once. Inconclusive results are not listed. Active and inactive are the calls of the source. Unless noted, the call rests on the fitted dose curve; in most records, active means well fitted curve in the direction sought with a large enough effect in the repeat runs; inconclusive means weak or mixed curves; inactive means no such curve, though single readings can be large; an effect the other way counts as inactive or inconclusive.
Key:
[1] = qHTS assay for small molecules that induce genotoxicity in human embryonic kidney cells expressing luciferase-tagged ATAD5 - cell viability (AID 651634; calls by dose curve; further: nearly all actives have a fitted effect of over 25% in size; further: potency means the concentration at half of the fitted maximal effect)
Procedure, shortened: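 After 15.5 hr incubation with compound at 37C, 5% CO2, HEK293T ATAD5-luciferase cells received CellTiter-Fluor reagent; fluorescence intensity was quantified following 30 min at 37C.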

[2] = qHTS assay for small molecule disruptors of the mitochondrial membrane potential - cell viability (AID 720634; calls by dose curve; further: nearly all actives have a fitted effect of over 20% in size; further: potency means the concentration at half of the fitted maximal effect)
Procedure, shortened: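 ATP-based luminescent viability readout (CellTiter-Glo, 30 min, room temperature) in HepG2 cells multiplexed with the m-MPI membrane potential dye; compound exposure lasted 1 hr at 37 C.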

[3] = qHTS assay for small molecule disruptors of the mitochondrial membrane potential (AID 720635); further: potency means the concentration at half of the fitted maximal effect
Procedure, shortened: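 HepG2 cells (2,000/well) attached overnight at 37C, then took compound for 1 hr at 37C, 5% CO2. Mito-MPS dye was added for 30 min; fluorescence was read at 490/535 nm (monomers) and 540/590 nm (aggregates).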

[4] = qHTS assay to test for compound auto fluorescence at 590 nm (red) in HepG2 cells (AID 720674)
Procedure, shortened: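 Compound auto-fluorescence is scored relative to Rose Bengal sodium, measured at 540/590 nm in live HepG2 cultures after 1 hr compound contact (37 C, 5% CO2).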

[5] = qHTS assay to test for compound auto fluorescence at 535 nm (green) in HepG2 cells (AID 720675)
[6] = qHTS assay to test for compound auto fluorescence at 460 nm (blue) in HEK293 cells (AID 720678)
Procedure, shortened: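 HEK293 cells (2,000/well, medium with 10% dialyzed FBS) attached 4-5 hr, then exposed to compound overnight at 37C, 5% CO2. Blue fluorescence read at 405/460 nm, with triamterene as reference fluorophore.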

[7] = qHTS assay to test for compound auto fluorescence at 590 nm (red) in HEK293 cells (AID 720679)
Procedure, shortened: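 HEK293 cells (2,000/well, 10% dialyzed FBS) attached 4-5 hr, then dosed with compound or DMSO and incubated overnight at 37C, 5% CO2. Red fluorescence read at 540/590 nm, Rose Bengal sodium as reference fluorophore.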

[8] = qHTS assay for small molecules that induce genotoxicity in human embryonic kidney cells expressing luciferase-tagged ATAD5 (AID 651632); further: nearly all actives have a fitted effect of over 15% in size; further: potency means the concentration at half of the fitted maximal effect
Procedure, shortened: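 Quantitative HTS in HEK293T expressing luciferase-tagged ATAD5, whose levels rise upon DNA damage. Exposure ran 16 hr at 37C and 5% CO2, with luminescence read 30 min after Amplite addition at room temperature.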

[9] = qHTS assay for small molecule agonists of the p53 signaling pathway - cell viability (AID 651633; calls by dose curve; further: nearly all actives have a fitted effect of over 30% in size; further: potency means the concentration at half of the fitted maximal effect)
Procedure, shortened: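 p53RE-bla cells, seeded at 4,000 per well and rested 5 h at 37 C/5% CO2, received compounds in DMSO for 16 h at 37 C. CellTiter-Glo was then added, and luminescence was read after 30 min at room temperature to gauge cytotoxicity.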
On the % scale 0 is the no-effect control and ±100 the full control effect.

N#CSCSc1nc2ccccc2s1
inactive: Potency [1] | Potency [2] | Potency [4] | Potency [5] | Potency [6] | Potency [7]
active: Potency [3] 30.6 µM

NC(=O)C(=O)N/N=C/c1ccc([N+](=O)[O-])o1
inactive: Potency [8] | Potency [1] | Potency [4] | Potency [5] | Potency [7]

Brc1ccccc1-c1ccccc1
inactive: Potency [8] | Potency [1] | Potency [4] | Potency [5] | Potency [6] | Potency [7]
active: Potency [3] 51.6 µM

Cc1oc(-c2ccccc2)nc1CCOc1ccc(C[C@H](Nc2ccccc2C(=O)c2ccccc2)C(=O)O)cc1
inactive: Potency [8] | Potency [4] | Potency [5] | Potency [7]
active: Potency [1] 54.5 µM | Potency [3] 61.1 µM

O=C1Nc2ccc(Cl)cc2[C@@](C#CC2CC2)(C(F)(F)F)O1
inactive: Potency [8] | Potency [4] | Potency [5] | Potency [6] | Potency [7]
active: Potency [2] 29.8 µM | Potency [3] 4.73 µM

CCCCCCC(C)OC(=O)COc1nc(F)c(Cl)c(N)c1Cl (centres undefined)
inactive: Potency [8] | Potency [1] | Potency [4] | Potency [5] | Potency [6] | Potency [7]
active: Potency [3] 61.1 µM

CCCCOc1ccc(C(=O)CCN2CCCCC2)cc1
inactive: Potency [1] | Potency [2] | Potency [3] | fluorescence, relative to Rose Bengal [4] 0.0479% [at 18.6 µM] | fluorescence, % of fluorescein control [5] 0.0117% [at 18.6 µM] | fluorescence, % of triamterene [6] 0.101% [at 18.6 µM] | fluorescence, % of fluorescent control [7] -0.0275% [at 18.6 µM]

NC1(c2ccc(-c3nc4ccn5c(=O)[nH]nc5c4cc3-c3ccccc3)cc2)CCC1
inactive: Potency [8] | Potency [2] | Potency [4] | Potency [5] | Potency [6] | Potency [7]
active: Potency [3] 13.3 µM

Cc1cc(Nc2ccc(O)cc2)ccc1N
active: Potency [1] 27.2 µM | Potency [3] 6.82 µM
inactive: Potency [9] | Potency [4] | Potency [5] | Potency [6] | Potency [7]

CCCCCCOc1cc(C)c(O)c(C)c1C
active: Potency [2] 27.6 µM | Potency [3] 5.51 µM
inactive: Potency [8] | Potency [4] | Potency [5] | Potency [6] | Potency [7]

CC1=C(/C=C/C(C)=C/C=C/C(C)=C\C=O)C(C)(C)CCC1
inactive: Potency [2] | Potency [4] | Potency [5] | Potency [6] | Potency [7]
active: Potency [3] 57.9 µM

SCCCCCCCCS
inactive: Potency [9] | Potency [2] | Potency [4] | Potency [5] | Potency [7]

CN(C)c1ccc(N=NS(=O)(=O)O)cc1
active: Potency [3] 2.17 µM
inactive: Potency [8] | Potency [4] | Potency [5] | Potency [6] | Potency [7]

Cc1cc2c(C(C)C)c(O)c(O)c(C=O)c2c(O)c1-c1c(C)cc2c(C(C)C)c(O)c(O)c(C=O)c2c1O
active: Potency [9] 8.41 µM | Potency [1] 13.3 µM | Potency [3] 11.9 µM
inactive: Potency [2] | Potency [4] | Potency [5] | Potency [6] | Potency [7]

O=C(Oc1ccccc1)c1cccc(C(=O)Oc2ccccc2)c1
active: Potency [8] 3.86 µM | Potency [3] 32.3 µM
inactive: Potency [1] | Potency [4] | Potency [5] | Potency [6] | Potency [7]

NCCCC(O)(P(=O)(O)O)P(=O)(O)O
inactive: Potency [9] | Potency [1] | Potency [2] | Potency [3] | Potency [4] | Potency [5] | Potency [6] | Potency [7]

CC=O
inactive: Potency [8] | Potency [4] | Potency [5] | Potency [7]

CSc1ccc2c(c1)N(CCC1CCCCN1C)c1ccccc1S2 (centres undefined)
inactive: Potency [8] | Potency [4] | Potency [5] | Potency [7]
active: Potency [1] 29.8 µM and 68.3 µM

CNCC[C@H](Oc1cccc2ccccc12)c1cccs1
inactive: Potency [2] | Potency [4] | Potency [5] | Potency [6] | Potency [7]
active: Potency [3] 13.3 µM

NC(=O)c1nc(-c2cccc(-c3cc(F)ccc3OCC(F)(F)C(F)(F)F)c2)n[nH]1
inactive: Potency [8] | Potency [4] | Potency [5] | Potency [6] | Potency [7]
active: Potency [3] 9.69 µM

c1cc(OCC2CO2)cc(OCC2CO2)c1 (centres undefined)
inactive: Potency [8] | Potency [2] | Potency [4] | Potency [5] | Potency [6] | Potency [7]

COC(=O)[C@]1(C)CCC[C@@]2(C)[C@H]1CC=C1C=C(C(C)C)CC[C@@H]12
active: Potency [3] 54.5 µM
inactive: Potency [8] | Potency [2] | Potency [4] | Potency [5] | Potency [7]

Oc1ccc(-c2ccc(O)cc2)cc1
inactive: Potency [1] | Potency [2] | Potency [4] | Potency [5] | Potency [7]
active: Potency [3] 43.5 µM

CN1[C@@H]2CC[C@@H]1CC(OC(=O)C(CO)c1ccccc1)C2 (some centres undefined)
inactive: Potency [2] | Potency [3] | Potency [4] | Potency [5] | Potency [6] | Potency [7]

C[C@H]1O[C@@H](O[C@H]2[C@@H](O)C[C@H](O[C@H]3[C@@H](O)C[C@H](O[C@H]4CC[C@@]5(C)[C@H](CC[C@@H]6[C@@H]5C[C@@H](O)[C@]5(C)[C@@H](C7=CC(=O)OC7)CC[C@]65O)C4)O[C@@H]3C)O[C@@H]2C)C[C@H](O)[C@@H]1O
active: Potency [1] 168 nM and 48.6 nM and 42.8 nM | Potency [3] 298 nM and 1.37 µM and 604 nM
inactive: Potency [2] | Potency [4] | Potency [5] | Potency [6] | Potency [7]

CN(C)c1ccc(N=Nc2ccccc2C(=O)O)cc1
inactive: Potency [2] | Potency [4] | Potency [5] | Potency [6] | Potency [7]
active: Potency [1] 54.5 µM

COC(=O)C1=C(C)NC(C)=C(C(=O)OCCCN2CCC(c3ccccc3)(c3ccccc3)CC2)C1c1cccc([N+](=O)[O-])c1 (centres undefined)
inactive: Potency [2] | Potency [4] | Potency [5] | Potency [7]
active: Potency [9] 26.6 µM | Potency [1] 23.7 µM

CC(=O)OC(OC(C)=O)c1ccc([N+](=O)[O-])o1
active: Potency [1] 62.2 µM | Potency [3] 31.2 µM
inactive: Potency [4] | Potency [5] | Potency [6] | Potency [7]

C=C(c1ccc(C(=O)O)cc1)c1cc2c(cc1C)C(C)(C)CCC2(C)C
active: Potency [3] 9.44 µM and 21.7 µM
inactive: Potency [8] | Potency [2] | Potency [4] | Potency [5] | Potency [6] | Potency [7]

CN(C)CCCN1c2ccccc2CCc2ccccc21
inactive: Potency [1] | Potency [2] | Potency [4] | Potency [5] | Potency [6] | Potency [7]

Cc1c(-c2ccc(O)cc2)n(Cc2ccc(OCCN3CCCCCC3)cc2)c2ccc(O)cc12
inactive: Potency [2] | Potency [4] | Potency [5] | Potency [6] | Potency [7]
active: Potency [3] 10.6 µM

O=C1c2c(O)ccc(O)c2C(=O)c2c(NCCNCCO)ccc(NCCNCCO)c21
active: Potency [9] 4.52 µM | Potency [1] 9.02 µM
inactive: Potency [2] | fluorescence, relative to Rose Bengal [4] 0.231% [at 18.6 µM] | fluorescence, % of fluorescein control [5] -0.149% [at 18.6 µM] | fluorescence, % of triamterene [6] -0.405% [at 18.6 µM] | fluorescence, % of fluorescent control [7] -1.36% [at 18.6 µM]

C[C@]12CC[C@H]3C(=CCc4cc(O)ccc43)[C@@H]1CCC2=O
inactive: Potency [8] | Potency [4] | Potency [5] | Potency [6] | Potency [7]
active: Potency [3] 19.3 µM
